Compound activity as filed in PubChem.
TIM10 inh = growth inhibitors of isogenic TIM10 control yeast, primary screen, counter-screen for tim10-1 yeast inhibitor project, luminescence, uHTS; AID 463195, 2010; 330,000 tested, 1.4% active; S. cerevisiae TIM10 strain growth, BacTiter-Glo luminescence, 24 h; inhibition, % at 10 µM;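 active = inhibition of 40% or more at the single tested concentration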;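 note: wild-type TIM10 isogenic control strain grown at permissive 25 °C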
tim10-1 inh = growth inhibitors of tim10-1 mutant yeast, primary screen, luminescence, uHTS. S. cerevisiae tim10-1 ts strain growth, BacTiter-Glo, 24 h. inhibition, % at 20 µM. 330,000 tested, 2.2% active. AID 463190, 2010;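 active = inhibition of at least 40%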;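 note: mutant grown at 25 °C; 0% = DMSO wells with yeast and 100% = wells holding no yeast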
tim23-1 inh = growth inhibitors of tim23-1 mutant yeast, primary screen, luminescence, uHTS; 330,000 tested, 1.3% active; S. cerevisiae tim23-1 growth, BacTiter-Glo luminescence, 24 h; inhibition, % at 20 µM;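 active = growth inhibition of the mutant yeast at or above 50%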;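 note: temperature-sensitive mutant grown at 25 °C; plate controls were DMSO-treated mutant yeast for no effect and medium wells lacking yeast for full effect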
NLRP3 yeast inh = NALP3 inflammasome inhibitors in reconstituted yeast, primary screen, luminescence, uHTS. 330,000 tested, 0.39% active. inhibition, % at 10 µM. Yeast reconstituted NLRP3/ASC/caspase-1, beta-gal luminescence, 24 h;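 active = inhibition of 50% or more; inactive = inhibition below 50%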;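 note: plate controls were induced DMSO wells for no effect and uninduced yeast grown without galactose for full effect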
NALP1 inh = NALP1 inflammasome inhibitors in reconstituted yeast, colorimetric, S. cerevisiae, triplicate retest | S. cerevisiae NALP1/ASC/caspase-1 growth, X-gal OD620, 72 h | inhibition, % at 10 µM | 280,000 tested, 0.61% active | AID 2071, 2009; in the data active = inhibition mostly above about 24%, no sharp cut-off; inactive = mostly below about 32%
tim23-1 confirm = tim23-1 mutant yeast growth inhibitors, confirmation, luminescence, single concentration. 4,400 tested, 83% active. shares compounds with tim23-1 inh. AID 463218, 2010. inhibition, % at 20 µM. S. cerevisiae tim23-1 growth, BacTiter-Glo luminescence, 24 h;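 active = inhibition above about 39% in either of two replicate wells at 20 µM, limit read from the data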;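 note: temperature-sensitive tim23-1 mutant grown at 25 °C; 0% = DMSO wells with yeast and 100% = medium wells without yeast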
Active calls of the source: *; x = not tested or not shown. Only some compounds are listed: those with a hit (about 4% of all), similar ones and a draw of the others.

SMILES	TIM10 inh	tim10-1 inh	tim23-1 inh	NLRP3 yeast inh	NALP1 inh	tim23-1 confirm
O=C(Nc1ccccc1)ON=C1CCCC1	39.8	34.3	39.3	13.7	39.5	x
CN(Cc1ccccc1)C(=O)CN1CCN(S(=O)(=O)c2ccc(Cl)c(Cl)c2)CC1	15.9	18.9	51.5*	10.1	x	33.2
CC(C)(C)[C@H]1C=C(C(=O)N2CCOCC2)O[C@@H](OCc2ccc(CO)cc2)C1	3.4	6.5	93.4*	13.9	12.5	27.4
Cc1ccc2c(c1)C(=O)C(=O)N2Cc1ccc(Br)cc1	39.3	36.0	68.1*	30.4	x	1.2
CCCCc1c(C)nc2ccc(C)cc2c1SCCC(=O)O	9.6	21.7	55.4*	14.9	27.0	33.6
CC1(C)CC(=O)C(N=Nc2cccc([N+](=O)[O-])c2)=C(O)C1	19.8	25.3	88.2*	2.8	23.7	92.5*
O=C(/C=C/c1ccco1)Nc1scc(-c2ccccc2)c1C(=O)O	9.5	-11.1	54.8*	35.7	-9.1	45.8*
CCOC(=O)c1ccc(NC(=O)/C=C/c2cccs2)cc1	18.5	8.7	61.2*	45.7	3.7	52.1*
CN(C(=O)Cn1c(=O)oc2ccccc21)C1CCCCC1	2.2	2.7	-1.2	9.9	x	x
C=C(CCC(=O)c1ccccc1)C(=O)c1ccccc1	x	x	x	x	18.5	x
Cc1cccc(NC(=O)/C(C#N)=C/c2ccc(Cl)cc2)n1	31.8	30.3	60.3*	4.7	5.6	67.9*
COc1ccc(CNC(=S)Nc2ccccc2)cc1Cl	29.0	14.2	65.1*	6.2	-22.1	34.9
NCCCCc1ccc2ccc3cccc4ccc1c2c34	7.3	32.5	50.2*	31.3	x	9.2
NS(=O)(=O)c1ccc(NC(=O)COC(=O)c2cc3ccccc3cc2O)cc1	-5.1	3.3	-5.2	-9.4	15.0	x
O=C1NC(Cc2ccccc2)c2nc3ccccc3c(=O)n2-c2cc(Cl)ccc21 (stereo not drawn)	3.2	11.2	12.2	-3.5	x	x
O=C(CN1C(=O)NC2NC(=O)NC21)N/N=C/c1ccccc1F (stereo not drawn)	17.9	4.7	5.7	6.0	11.1	x
O=[N+]([O-])c1ccc(N=Nc2c(O)[nH]c3ccc(F)cc23)cc1	2.8	35.1	50.0*	9.0	11.8	13.1
Cc1nn(C)c(C)c1S(=O)(=O)NCCc1ccc(Cl)cc1	-7.3	3.0	-14.0	11.4	2.1	x
COc1ccc(N2CCN(CCC(=O)c3ccc4ccccc4c3)CC2)cc1	24.7	38.7	68.7*	8.6	16.9	57.3*
C[C@H](CO)N1C[C@H](C)[C@@H](CN(C)Cc2ccncc2)Oc2ccc(NC(=O)CCCCCC(=O)Nc3ccccc3N)cc2C1=O	-5.3	4.5	11.4	-0.2	x	x
Cc1ccc(NC(=O)CN(C)C(=O)CSc2nnc(N)s2)cc1	-7.2	4.7	-10.2	7.4	x	x
COc1ccc(/C=N/NC(=O)c2cc3c(OC)ccc(OC)c3[nH]2)cc1O	3.1	18.1	14.1	13.3	-1.0	x
Cc1ccc(C)c(NC(=O)NNS(=O)(=O)c2ccc(C)c(C)c2)c1	6.1	-0.3	-3.4	0.5	-5.1	x
O=c1c2c([nH]c3ccccc13)CCCC2	10.6	2.9	10.0	19.6	0.7	x
O=C(O)/C=C/c1cn(-c2ccccc2)nc1-c1ccccc1	1.1	14.7	16.2	9.1	13.0	x
SMILES	TIM10 inh	tim10-1 inh	tim23-1 inh	NLRP3 yeast inh	NALP1 inh	tim23-1 confirm
O=C(OCc1cccc(F)c1)c1cc2ccccc2cc1O	15.1	7.1	94.1*	0.3	12.4	28.0
Cc1noc(C)c1S(=O)(=O)Nc1ccc2c(c1)CC(=O)N([C@H](C)CO)C[C@H](C)[C@H](CN(C)S(=O)(=O)c1ccc(F)cc1)O2	-2.1	11.0	15.7	10.7	x	x
COc1ccc(C(NC(C)=O)c2ccc3cccnc3c2O)c(OC)c1 (stereo not drawn)	0.9	14.1	-11.1	12.9	1.3	x
CSc1nnc(C(C)(C)C)c(=O)n1/N=C/c1ccccc1	33.2	24.6	52.7*	34.1	-3.2	50.6*
CC(C)(C)n1nc(Cc2cccc3ccccc23)c2c(N)ncnc21	22.0	28.2	62.1*	43.7	x	62.4*
CC1(C)CC(=O)C(N=Nc2ccc(C(F)(F)F)cc2[N+](=O)[O-])=C(O)C1	4.3	4.8	78.2*	3.9	24.8	77.6*
